D1 antagonist: Antagonist of Human D 1 Dopamine Receptor: qHTS. 360,000 tested, 3.2% active. activity change, negative = inhibition, % at 10 µM. D(1A) dopamine receptor (Homo sapiens), P21728. HEK293 TREx D1 cells, calcium flux, dopamine EC80; active compounds read low; in the data active = activity change below about -30%; also: % is scaled to controls: 0 for no effect and ±100 for the full control effect
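Inducible Hek293 Trex D1 cells (tetracycline, overnight, 30 C). Calcium dye 30–90 min RT. Antagonist mode: EC80 dopamine added after 180 s compound read.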
TRHR ag: qHTS for Small Molecule Agonists and Allosteric Enhancers of Human TRH Receptor: Primary Screen for Agonists | Thyrotropin-releasing hormone receptor (Homo sapiens), P34981 | TRHR cells, calcium flux fluo-8, FDSS agonist mode | activation, % at 2 µM | 360,000 tested, 0.18% active; also: 0% is about no effect
Target sequence (P34981 whole entry, looked up): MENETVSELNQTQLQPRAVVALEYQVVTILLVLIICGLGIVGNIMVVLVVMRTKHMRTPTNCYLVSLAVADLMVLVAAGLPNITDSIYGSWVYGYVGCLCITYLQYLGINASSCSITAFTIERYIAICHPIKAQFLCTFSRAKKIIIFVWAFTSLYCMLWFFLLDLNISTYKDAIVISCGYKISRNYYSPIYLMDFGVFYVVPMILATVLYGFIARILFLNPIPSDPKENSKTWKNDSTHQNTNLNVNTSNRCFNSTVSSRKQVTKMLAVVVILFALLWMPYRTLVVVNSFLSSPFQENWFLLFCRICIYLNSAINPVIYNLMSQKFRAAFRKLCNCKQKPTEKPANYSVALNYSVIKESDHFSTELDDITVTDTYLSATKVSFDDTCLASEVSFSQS
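Read-out: compound-evoked intracellular calcium rise in TRHR cells, fluo-8 dye, kinetic FDSS fluorescence at 1 s/cycle following a 10-cycle baseline. Cells cultured overnight before dye loading (30 min–1.5 h, RT).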
TRHR enhancer: qHTS for Small Molecule Agonists and Allosteric Enhancers of Human TRH Receptor: Primary Screen for Enhancers. Thyrotropin-releasing hormone receptor (Homo sapiens), P34981. TRHR cells, fluo-8 calcium fluorescence, EC20 TRH enhancement. enhancement, % at 2 µM. 360,000 tested, 0.66% active. AID 493056, 2011; in the data active = enhancement above about 30%; also: 0% is about no effect
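TRHR-expressing cells loaded with fluo-8 calcium dye were read kinetically (ex 480/em 530) during compound addition, then stimulated with an EC20 of TRH (10 nM final). Enhancement of the Gq-mediated intracellular calcium response was scored.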
D1 PAM: Potentiators of Human D1 Dopamine Receptor: qHTS | AID 504651, 2011 | HEK293 TREx D1 cells, calcium flux, dopamine EC20 potentiation | D(1A) dopamine receptor (Homo sapiens), P21728 | 360,000 tested, 0.036% active | potentiation, % at 10 µM; in the data active = potentiation above about 30%; also: 0% is about no effect
D1 agonist: Allosteric Agonists of the Human D1 Dopamine Receptor: qHTS | HEK293 T-REx D1 cells, calcium flux, agonist mode | activation, % at 2 µM | 360,000 tested, 1% active; also: 0% is about no effect
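Inducible HEK293 T-REx D1 cells, force-coupled to calcium signalling, were plated at 4000 cells/well with tetracycline and held overnight at 30 C. After no-wash calcium dye loading, compound-evoked calcium rise over 180 s flagged agonists.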
* hit, by the source's call. This is a sample that favours compounds with a hit; in the whole collection about 4.7% have one here. Rule as the data show it, unless noted: active = activation above about 30%; inactive = the rest.

What do the screens show for `Cc1ccc(C)c(Cn2cnc3c(cnn3C(C)(C)C)c2=O)c1`?
D1 antagonist: 6.1; TRHR ag: -0.1; TRHR enhancer: -3.5; D1 PAM: -5.5; D1 agonist: 40.8*

Results for FC(F)(F)c1cc(Cl)c2nnc(-c3ccccn3)n2c1 ?
D1 antagonist: -8.3; TRHR ag: -0.6; TRHR enhancer: 2.4; D1 PAM: 2.2; D1 agonist: 1.5

How did CC(C)(C)c1ccc(C(=O)NCCOc2ccccc2)cc1 do in these assays?
D1 antagonist: -31.4*; TRHR ag: -1.3; TRHR enhancer: -3.5; D1 PAM: -3.2; D1 agonist: 7.1

What do the screens show for `Cc1cc(C)n2c(SCC(C)C)nnc2n1`?
D1 antagonist: -16.1; TRHR ag: 0.2; TRHR enhancer: 33.2*; D1 PAM: -0.9; D1 agonist: 0.0

Results for Clc1cnc(N/N=C/c2ccncc2)c(Cl)c1 ?
D1 antagonist: -2.1; TRHR ag: -1.4; TRHR enhancer: -2.7; D1 PAM: 10.3; D1 agonist: 2.8

How did N#C/C(=C/c1ccc(-c2ccccc2[N+](=O)[O-])o1)C(N)=O do in these assays?
D1 antagonist: -41.0*; TRHR ag: 0.7; TRHR enhancer: -2.4; D1 PAM: -10.6; D1 agonist: -0.5

Results for CCCCNC(=O)c1cc(-c2ccc(OC)cc2)nc2n[nH]c(-c3cccc([N+](=O)[O-])c3)c12 ?
D1 antagonist: 22.0; TRHR ag: 0.2; TRHR enhancer: 2.0; D1 PAM: 2.9; D1 agonist: 3.1

Results for N#C/C(=C\c1cn(Cc2ccc(F)cc2)c2ccccc12)C(=O)NCc1ccco1 ?
D1 antagonist: -35.8*; TRHR ag: 1.1; TRHR enhancer: -2.9; D1 PAM: -10.9; D1 agonist: 7.2

What do the screens show for `O=C(COC(=O)CNS(=O)(=O)c1ccc(Br)cc1Cl)NCCc1ccccc1`?
D1 antagonist: -33.8*; TRHR ag: -0.4; TRHR enhancer: 6.6; D1 PAM: -6.5; D1 agonist: 2.5

How did CCN(CCO)Cc1csc2cc(C)ccc12 do in these assays?
D1 antagonist: -7.4; TRHR ag: -0.4; TRHR enhancer: 0.6; D1 PAM: -2.0; D1 agonist: 3.2

How did C=CCOc1ccc(/C=C/C(=O)OCC(=O)N2CCCc3ccccc32)cc1 do in these assays?
D1 antagonist: -20.4; TRHR ag: 0.9; TRHR enhancer: -1.3; D1 PAM: -0.7; D1 agonist: 21.2

How did COc1ccc(Br)cc1CN(C)CC(=O)Nc1cc(Cl)ccc1Cl do in these assays?
D1 antagonist: -31.2*; TRHR ag: 1.4; TRHR enhancer: -0.3; D1 PAM: 1.5; D1 agonist: 6.1

What do the screens show for `COc1ccccc1Nc1nc(N)nc(CN2CCN(Cc3ccccc3)CC2)n1`?
D1 antagonist: -36.6*; TRHR ag: 0.0; TRHR enhancer: -5.5; D1 PAM: -4.8; D1 agonist: 0.2

What do the screens show for `O=C(NCC1CCCO1)c1c(O)c2cccc3c2n(c1=O)CCC3` (configuration not stated)?
D1 antagonist: -52.9*; TRHR ag: -0.2; TRHR enhancer: 3.0; D1 PAM: 0.2; D1 agonist: 0.4

Results for COc1ccc(C2OCC3(CO2)SC(=O)NC3=O)cc1 (configuration not stated) ?
D1 antagonist: -38.0*; TRHR ag: -0.2; TRHR enhancer: -1.6; D1 PAM: -13.8; D1 agonist: 2.6

How did Cc1ccc(NC(=O)C2CCCN(c3ncnc4c3nc3n4CCCCC3)C2)cc1F (configuration not stated) do in these assays?
D1 antagonist: -29.6; TRHR ag: -0.3; TRHR enhancer: 3.2; D1 PAM: 0.9; D1 agonist: -0.7

How did Cc1noc(C)c1COc1ccccc1C(=O)NCCc1ccc(S(N)(=O)=O)cc1 do in these assays?
D1 antagonist: -33.9*; TRHR ag: 0.2; TRHR enhancer: -5.3; D1 PAM: -11.1; D1 agonist: 1.9

How did CN(C)c1ccc(/C=C/C(=O)c2ccccc2O)cc1 do in these assays?
D1 antagonist: -25.0; TRHR ag: 13.4; TRHR enhancer: -5.7; D1 PAM: -0.7; D1 agonist: 35.1*

How did O=C(Cc1ccc(S(=O)(=O)N2CCOCC2)s1)N1CCN(c2cccc(C(F)(F)F)c2)CC1 do in these assays?
D1 antagonist: -32.0*; TRHR ag: 0.0; TRHR enhancer: -2.4; D1 PAM: -5.9; D1 agonist: 14.1

What do the screens show for `CCc1ccc(-c2nc(CN3CCC(C(=O)NCc4ccccc4OC)CC3)c(C)o2)cc1`?
D1 antagonist: -16.9; TRHR ag: 0.4; TRHR enhancer: 12.2; D1 PAM: -6.1; D1 agonist: 40.7*

Results for CC1(C)C(C(=O)OCC(Cl)(Cl)Cl)N2C(=O)C(NC(=O)Cc3ccccc3)C2S1=O (configuration not stated) ?
D1 antagonist: -0.9; TRHR ag: -0.7; TRHR enhancer: -10.0; D1 PAM: 0.2; D1 agonist: 12.9

What do the screens show for `COc1ccccc1NC(=O)/C(=C\c1cccnc1)NC(=O)c1ccccc1`?
D1 antagonist: 9.2; TRHR ag: 0.4; TRHR enhancer: -2.2; D1 PAM: -5.0; D1 agonist: -0.6

What do the screens show for `O=C(CNC(=O)c1ccco1)N/N=C/c1cc(Br)ccc1O`?
D1 antagonist: 11.6; TRHR ag: -1.1; TRHR enhancer: 4.9; D1 PAM: 11.0; D1 agonist: 4.9

Results for CCOc1ccc(CCNC(c2nnc(-c3ccccc3)o2)c2ccccc2Cl)cc1OCC (configuration not stated) ?
D1 antagonist: -12.2; TRHR ag: 4.3; TRHR enhancer: -1.0; D1 PAM: -0.2; D1 agonist: 25.9

What do the screens show for `CCN(CC(=O)NCc1ccc(F)cc1)C(=O)c1ccc(Cl)cc1`?
D1 antagonist: 7.1; TRHR ag: -1.9; TRHR enhancer: 7.3; D1 PAM: -3.4; D1 agonist: 0.8

What do the screens show for `CCCCCC[n+]1c(-c2ccccc2)csc1Nc1ccccc1`?
D1 antagonist: -82.2*; TRHR ag: 0.2; TRHR enhancer: 1.4; D1 PAM: 1.2; D1 agonist: 1.2

What do the screens show for `CCOc1ccc(N(C)S(=O)(=O)c2ccc(C)c(C(=O)NCCc3ccc(OC)cc3)c2)cc1`?
D1 antagonist: -20.7; TRHR ag: 0.6; TRHR enhancer: -11.7; D1 PAM: -5.2; D1 agonist: -0.1

How did O=C(c1cc([N+](=O)[O-])ccc1N1CCOCC1)N1CCOCC1 do in these assays?
D1 antagonist: -42.0*; TRHR ag: 0.1; TRHR enhancer: 8.0; D1 PAM: 2.0; D1 agonist: 0.5
